This note sets out measurements from ChEMBL document CHEMBL4513216, “Probing the Open Global Health Chemical Diversity Library for Multistage-Active Starting Points for Next-Generation Antimalarials” (ACS Infect Dis, 2020).

Hit rate of the full screen: of about 69,000 compounds, about 8,600 (12%) showed an effect of 50% or more. This excerpt belongs to a sample that is enriched for strong results.

In this assay the test system is Plasmodium berghei. Kind of assay: Screen against P. berghei liver stage (PbLuc), transformed with Luciferase, at 10uM. As to conditions: tested at 10 uM. In kind it is functional, HepG2.
Take `COc1ccccc1-n1nc(-c2ccco2)n(CC(=O)NC(C)C)c1=O`: the INHIBITION was 45.6%.
Regarding `Cc1cn2c(n1)CCC(NC(=O)c1nc(C)ncc1Cl)C2` (centres undefined), the INHIBITION is listed as 30.3%.
`Cc1noc(C)c1CN(C)Cc1csc(-c2ncccn2)n1`: the INHIBITION is listed as 62.8%.
`OC(CNc1nc(C2CCCC2)nc2c1CCNCC2)C(F)(F)F` (centres undefined): the INHIBITION amounted to 52.1%.
The result for `CC(SCCS(C)(=O)=O)c1nc(Cc2ccccc2)no1` (centres undefined) reads 13.5%.
`c1ccc(-n2cc(CN3CCCCC3Cn3cncn3)nn2)cc1` (centres undefined): the INHIBITION was 0.914%.
As to `CC(=O)N(Cc1ncc(C)o1)C1CCN(Cc2cccnc2)C1` (centres undefined), the INHIBITION was determined as 31.9%.
Turning to `O=C(Cc1ccccc1F)N1CCN(C(=O)c2ccoc2)CC1`, the INHIBITION is given as 16.6%.
Consider `CCOc1ccc(NC(=O)N(CCN(C)C)C(C)c2ccncc2)cc1` (centres undefined), for which the INHIBITION amounted to 14.3%.
As for `Cc1cccnc1NCCNC(=O)C1CCN(C(=O)N(C)C)CC1`, the INHIBITION is 50.2%.
Consider `Cc1ccc(S(=O)(=O)N2C[C@H]3C[C@H](NC(=O)c4cnn(C)c4)[C@H]3C2)cc1`, for which the INHIBITION is reported as 78.5%.
For the molecule `CCNc1ncc(C(=O)NCCc2csc(CSC)n2)cn1`, the INHIBITION was found to be 51.8%.
Regarding `O=C(c1ccc(-n2cccn2)nc1)N1CCCC(n2cccn2)C1` (centres undefined), the INHIBITION was found to be 26.45%.
Take `COc1cccc(OCC(=O)N(C)c2cccnc2)c1`: the INHIBITION is given as 53.7%.
In the case of `O=c1[nH]cc(Nc2ccccc2)c(=O)[nH]1`, the INHIBITION came to 43.8%.
Regarding `CC(C)CCN1C[C@@H]2C[C@H](C(=O)Nc3ccccc3)[C@H](C1)O2`, the INHIBITION is recorded as 33%.
On to `O=S(=O)(N1CCC(n2cccc2)CC1)N1CCCC1c1ccco1` (centres undefined), for which the INHIBITION is on record as 66.1%.
Turning to `O=C(NCCNS(=O)(=O)c1ccc(C(F)(F)F)cc1)c1ccoc1`, the INHIBITION stood at 0.266%.
Consider `CC(=O)N1CCC2(CC1)C(=O)N(c1ccc(C)nc1)CCN2CC(C)C`, for which the INHIBITION is on record as 60%.
For `CC(=O)N1CCC(C(=O)NCCc2c[nH]c3cc(C)ccc23)CC1`, the INHIBITION is given as 11.9%.
Consider `CCn1cc2c(n1)C(COCC1CC1)CN(c1ccc(C)nn1)C2` (centres undefined), for which the INHIBITION stood at 41%.
Take `O=C(NCCc1cccs1)N1CCCC2(CCC(=O)N(C3CC3)C2)C1` (centres undefined): the INHIBITION is listed as 9.87%.
In the case of `Cc1cccc(COc2ccc(C(C)NC(=O)CNC(N)=O)cc2)c1` (centres undefined) it was 40.7%; in that of `CC(C)(C)C(=O)NCC(=O)Nc1cccnc1`, 45.5%; in that of `Cn1nc2c(cc1=O)CN(Cc1nc(-c3cccnc3)no1)CC2`, 13.3%.
Consider `CC(C)CCC(=O)N1CCCC1c1nnc2n1CCCCC2` (centres undefined), for which the INHIBITION was 26.9%.
The result for `CC1CN(CC(=O)NCc2ccccn2)CCN1Cc1nccn1C` (centres undefined) reads -20.19%; that for `COc1ccccc1CC(=O)NCc1ccnc(NC2CC2)c1`, 75.7%; that for `O=C1CCCN1Cc1nnc2n1CCN(Cc1ccoc1)CC2`, 33.2%.
`CN(Cc1cn2c(n1)CN(CC1CC1)CC2)Cc1ccco1`: the INHIBITION is on record as 8.53%.
For the molecule `Cc1cccc(CN2C[C@@H]3CN(C(=O)c4ccco4)C[C@@H]3C2=O)n1`, the INHIBITION amounted to 23.5%.
In the case of `COc1ccc(C(=O)Nc2cccc(SC)c2)c(OC)n1`, the INHIBITION is given as -138%.
In the case of `NC(=O)c1cc(C2CCCN(CCOc3cccc(F)c3)C2)n[nH]1` (centres undefined) it was 43.48%; in that of `Cc1nc(C)c(CCN2CCC(Oc3ccccc3F)CC2)s1`, 86.4%.
Turning to `O[C@]12CCNC[C@H]1CN(c1ncccc1Cl)CC2`, the INHIBITION amounted to 7.6%.
Turning to `Cc1noc(C)c1CN1CCN(CCN(C)C)c2ncccc2C1`, the INHIBITION came to 23.3%.
In the case of `Cn1cccc(NC(=O)NCCOCc2ccccc2)c1=O`, the INHIBITION is 28.5%.
With `NC(=O)NC(=O)CCSc1ccccc1Cl`, the INHIBITION is reported as 55.9%.
In the case of `CC(C)c1nn2c(-c3cnn(C)c3)nnc2s1`, the INHIBITION turned out to be -14.2%.
`CN(Cc1noc(C2CC2)n1)C1CCN(CCc2cccs2)C1` (centres undefined): the INHIBITION was 43.2%.
As to `COCC(=O)N1C[C@H]2CNC[C@@]2(C(=O)NCc2c(C)noc2C)C1`, the INHIBITION is reported as -31.9%.
As for `COCc1noc(-c2ccc(N3CCCCC3COC)nc2)n1` (centres undefined), the INHIBITION is on record as 48.5%.
In the case of `Cc1cc(C(=O)N2C[C@@H]3CC[C@H]2CN(Cc2ccccn2)C3)nc(C)n1` it was 4.59%; in that of `O=C(CNC(Cn1cccn1)c1ccccc1)Nc1cnccn1` (centres undefined), -12.4%; in that of `COCCNc1ccc(CC2CCCNC2)cn1` (centres undefined), 44.3%.
In the case of `O=C(NCc1nncn1-c1ccccc1)C1CC1`, the INHIBITION is -21.8%.
Turning to `CCc1ccc(C(C)NC(=O)N2CCC(n3cncn3)CC2)cc1` (centres undefined), the INHIBITION is reported as -73.1%.
Take `Cc1nc2cc(=O)[nH]n2c(C)c1CC(=O)Nc1cnn(C(C)(C)C)c1`: the INHIBITION was found to be 49.6%.
In the case of `COCc1ncn2c1CN(C(=O)c1ccc3ccccc3n1)CC2`, the INHIBITION was determined as -6.3%.
As for `O=C1OCCCN1Cc1nc(-c2ccncc2)no1`, the INHIBITION was found to be 36.5%.
For `COCCNC(=O)c1ccoc1CN1c2ccccc2CC1C` (centres undefined), the INHIBITION came to 20.9%.
With `CC(Cn1cccn1)NC(=O)N(C)Cc1ccc(C(N)=O)cc1` (centres undefined), the INHIBITION stood at 14.3%.
On to `COc1ccc(NC(=O)c2cccc(CN3CCCC3C)c2)cc1OC` (centres undefined), for which the INHIBITION turned out to be 42.6%.
In the case of `O=S(=O)(NCCn1ccc(-c2ccccn2)n1)C1CCCCC1` it was 40%.
The result for `COc1cccc(OC)c1C(C(=O)O)N(C)Cc1c(C)n[nH]c1C` (centres undefined) reads 53.3%; that for `Cc1cccc(N2CCN(c3ccn4c(=O)[nH]nc4n3)CC2)c1C`, 65.8%; that for `NS(=O)(=O)CC1CCCN1CCOc1ccccc1F` (centres undefined), 37.9%.
Regarding `CC(C)(C)c1coc([C@@H]2COCCN2Cc2c[nH]cn2)n1`, the INHIBITION came to 62.8%.
For `CCS(=O)(=O)N1CC[C@H]2[C@H]1CC(=O)N2Cc1csc(C)n1`, the INHIBITION came to -10.3%.
Turning to `NC(=O)CN1CCCN(C(=O)Cc2ccc(F)cc2)CC1`, the INHIBITION came to 5.03%.
Regarding `Cc1nonc1C1CCCN1C(=O)c1cn2ccsc2n1` (centres undefined), the INHIBITION is recorded as -16.6%.
For `Cc1ccc(Cl)c(CN2CCN(C)C(C(=O)O)C2)c1F` (centres undefined), the INHIBITION is reported as -4.52%.
`CC(C)(C(=O)N1CCC(C(N)=O)C1)c1ccccc1F` (centres undefined): the INHIBITION was 52.9%.
The result for `Cc1nn(C)cc1S(=O)(=O)NC1(CN2CCOCC2)CCCCC1` reads 28%.
In the case of `CN1CCC(Cc2noc(-c3cccc(Oc4ncccn4)c3)n2)CC1`, the INHIBITION amounted to -0.529%.
`CC(CCc1ccccc1F)C(=O)NS(C)(=O)=O` (centres undefined): the INHIBITION came out at 12.9%.
Turning to `CC(C)CS(=O)(=O)N1C[C@@H]2C[C@H](C(=O)N3CCN(C)CC3)[C@H](C1)O2`, the INHIBITION amounted to -1.28%.
As for `Cc1nc(C)c(-c2ccn(CC(=O)Nc3cnn(C)n3)n2)s1`, the INHIBITION was 82.4%.
Turning to `O=C(NCc1ccoc1)NC1CCCN(c2ncccn2)C1` (centres undefined), the INHIBITION is given as -22.1%.
With `CN(C)c1nccnc1N1CC[C@@]2(O)CCNC[C@H]2C1`, the INHIBITION was 15.8%.
Take `Cc1cccc(I)c1C(=O)NCc1ncc[nH]1`: the INHIBITION is 8.08%.
For `COc1ccc(NC(=O)NCCCn2nc3ccccn3c2=O)cc1`, the INHIBITION came out at 16.8%.
The result for `CO[C@@H]1CC[C@@H](NS(=O)(=O)c2cn(C)nc2C)[C@H]1O` reads 33.8%; that for `CN(Cc1ccccc1)C(=O)CSc1ccc2c(c1)OCCO2`, 73.1%; that for `CN(c1ccc(C(=O)NCCCN2CCOCC2)c(Cl)c1)S(C)(=O)=O`, 46.8%.
The result for `Cc1noc(C)c1S(=O)(=O)NC(=O)COc1cccc(C(C)C)c1` reads 13.3%.
On to `O=C1CN(Cc2cnc3c(-c4ccccc4)cnn3c2)CCCN1`, for which the INHIBITION was 75.1%.
For `CCn1c(C2CCCN2Cc2noc(C(C)(C)C)n2)nc2ccccc21` (centres undefined), the INHIBITION is listed as -12.1%.
`Cc1csc(N2CCCN(CCC(=O)NC(N)=O)CC2)n1`: the INHIBITION is listed as 9.54%.
In the case of `Cc1nc(CN2CCc3ncnc(C)c3CC2)cs1` it was 56.3%; in that of `CCc1c(C)nc2n(c1=O)CC(C(=O)Nc1ncccc1C)CS2` (centres undefined), -0.621%.
Turning to `Cc1ccoc1C1=NNC(=CN2CCn3c(nnc3C(C)C)C2)O1`, the INHIBITION is 15.3%.
Regarding `CN(C)C(=O)c1cc(-c2cnc(N)nc2)nc2cc(F)ccc12`, the INHIBITION amounted to 60.2%.
With `Cc1nn(C)c2c(=O)n(C(C)C)c(NCC3CCCO3)nc12` (centres undefined), the INHIBITION is on record as 3.58%.
For `Cn1ccnc1CCC1CCCCN1Cc1cnc(N2CCCC2)nc1` (centres undefined), the INHIBITION is recorded as -25%.
As to `CCC(C)C(=O)NCc1cccc(N2CCCCC2=O)c1` (centres undefined), the INHIBITION was determined as 11.6%.
On to `CC1(C)CN(Cc2ccncc2)CCS1(=O)=O`, for which the INHIBITION was 21.9%.
`O=C(c1ccco1)N1C[C@H]2CCCN(Cc3cccs3)[C@H]2C1`: the INHIBITION is on record as 37%.
On to `CO[C@@H]1c2ccccc2C2(CCN(C(=O)CNS(C)(=O)=O)CC2)[C@H]1O`, for which the INHIBITION was determined as -6.61%.
As for `c1cnc(N2CCCC3(CCN(CC4CC4)C3)C2)nc1` (centres undefined), the INHIBITION came to 43.9%.
For the molecule `CC(C)NC(=O)c1nc(Cn2c(C(F)(F)F)nc3ccccc32)no1`, the INHIBITION is recorded as 43.9%.
In the case of `Cc1cc(CN2CCN(CC(O)c3ccc(Cl)cc3)CC2)no1` (centres undefined) it was 9.14%; in that of `N#Cc1csc(CNCCOc2ncccc2Cl)c1`, -23.2%.
In the case of `CCC(=O)Nc1cccc(OCC(=O)N[C@@H]2C[C@@H]3CC[C@H]2C3)c1` it was -23.4%; in that of `COCCN1C(=O)CO[C@H]2CN(Cc3ccccc3Cl)C[C@@H]21`, 63.4%; in that of `CCn1cc2[nH]c(OC)c(CNC(=O)CCC3CCCC3)cc-2c1=O`, 34.4%.
On to `COc1ncc(CN2CCCC(c3[nH]ncc3S(C)(=O)=O)C2)cn1` (centres undefined), for which the INHIBITION was determined as 7.05%.
As for `CS(=O)(=O)N1CCOCC2(CN(Cc3ccsc3)CCO2)C1` (centres undefined), the INHIBITION was 0.139%.
Regarding `COc1ccc(C)cc1CCNS(C)(=O)=O`, the INHIBITION is -18%.
As to `CN1C(=O)CC(c2cnn(C)c2)C12CCN(C(=O)c1ccno1)CC2` (centres undefined), the INHIBITION turned out to be 14.8%.
For the molecule `NC(=O)CS(=O)(=O)Cc1cc(Cl)c2c(c1)OCCCO2`, the INHIBITION came out at -125%.
For the molecule `CNc1nc2c(s1)C(=O)CN(C(=O)NCCc1ccccc1)C2`, the INHIBITION is 23.4%.
For the molecule `CCCc1cc(=O)[nH]c(-c2cccc(CN3CCCCCC3)c2)n1`, the INHIBITION turned out to be 43.9%.
With `Cc1nn(C)c(C)c1-c1ccc(=O)n(C(C)C(=O)NC2CCCCC2)n1` (centres undefined), the INHIBITION is reported as 47.6%.
Turning to `OC1(CNc2cccc(F)c2)CCNCC1`, the INHIBITION is 28.5%.
The result for `CCc1nc(NS(=O)(=O)c2ccc(F)cc2C)no1` reads -3.16%.
The result for `N#CCSCC(=O)NCC1CCCCC1` reads 18.6%.
With `COc1cccc(CN2CCC3(CCN(C(=O)C4CC=CC4)CC3)C2)c1`, the INHIBITION turned out to be 21.3%.
Consider `CCn1ncnc1C(C)NC(=O)C1CCN(C(C)C)CC1` (centres undefined), for which the INHIBITION was -1.64%.
